Assay outcomes from PubChem BioAssay.
DAX1 inh-1 = DAX1 (NR0B1) inhibitors on StAR promoter, primary screen, cell-based, luminescence, SF-1 (NR5A1), full-length DAX-1 | inhibition, % at 6.8 µM | HEK293T StAR-luciferase reporter, SF-1/DAX-1 repression relief | actives 1.1% (n = 370,000);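 active = inhibition above the mean over all tested compounds plus 3 SD, cut at about 3.6% in these data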;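 note: 0% = DAX-1 cells with DMSO and 100% = cells lacking DAX-1 with DMSO; higher inhibition means more luminescence from relief of DAX-1 repression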
hcDAF-12 act = H. contortus DAF-12 nuclear receptor activators, primary screen, cell-based, luminescence, HEK293, lit1-tk-luc reporter | HEK293 hcDAF-12 lit1-tk-luc reporter; 0% DMSO, 100% Δ7-dafachronic acid | activation, % at 6.8 µM | actives 1.4% (n = 370,000) | AID 652067, 2013;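 active = activation above the mean of all tested compounds plus 3 SD, cut at about 5.5% in these data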;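 note: 100% = response to 3 µM Δ7-dafachronic acid high control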
DAX1 inh-2 = DAX1 (NR0B1) inhibitors, primary screen, cell-based, HEK293, Gal4-DAX1, luciferase luminescence; Nuclear receptor subfamily 0 group B member 1 (Homo sapiens), P51843; HEK293 Gal4-DAX1 luciferase reporter; inhibition, % at 6.75 µM; actives 0.99% (n = 340,000); AID 504766, 2011;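 active = inhibition above the mean over all tested compounds plus 3 SD, cut at about 4.2% in these data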;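 note: 0% = DAX1-transfected cells with DMSO and 100% = empty-vector control cells with DMSO; inhibition shows as a rise in luminescence from relieved DAX1 repression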
Target sequence (P51843 207-470 limits assumed): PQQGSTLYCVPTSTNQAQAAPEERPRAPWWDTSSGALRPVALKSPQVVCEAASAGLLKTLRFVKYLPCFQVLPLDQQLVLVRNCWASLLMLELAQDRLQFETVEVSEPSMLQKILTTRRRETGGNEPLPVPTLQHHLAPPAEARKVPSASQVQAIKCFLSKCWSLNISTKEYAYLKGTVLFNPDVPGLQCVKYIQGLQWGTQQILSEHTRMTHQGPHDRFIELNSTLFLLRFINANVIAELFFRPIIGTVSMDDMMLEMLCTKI
hgDAF-12 ag = H. glycines DAF-12 receptor agonists, primary screen, cell-based, luminescence, HEK293, GAL4 fusion, UAS-luciferase; Nuclear hormone receptor DAF-12 (Heterodera glycines), GAL4 fusion; HEK293 GAL4-hgDAF12 UAS-luciferase reporter, agonist luminescence; normalized to butyrate control; activation, % at 6.8 µM; actives 1.8% (n = 370,000);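 active = activation above a cutoff set at the mean of all screened compounds plus 3 SD, cut at about 10% in these data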;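 note: 0% = DMSO wells and 100% = sodium butyrate wells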
ssDAF12 agonist = S. stercoralis DAF-12 nuclear receptor activators, primary screen, cell-based, luminescence, HEK293, GRIP1 co-expression, lit1-tk-luc. activation, % at 6.8 µM. HEK293 ssDAF-12/GRIP1 lit1-tk-luc reporter; % of 3 µM dafachronic acid response. Nuclear hormone receptor DAF-12 (Strongyloides stercoralis). actives 1% (n = 370,000);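 active = activation above the mean over all tested compounds plus 3 SD, cut at about 0.9% in these data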;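 note: 0% = DMSO-only wells and 100% = 3 µM delta7-dafachronic acid wells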
Starred values were filed as active, the others as inactive; · = no result shown. Rows were chosen to be rich in hits. Some 4.1% of all compounds tested hit in one or more screens of this group.

SMILES	DAX1 inh-1	hcDAF-12 act	DAX1 inh-2	hgDAF-12 ag	ssDAF12 agonist
COC(=O)[C@]12C[C@H](CC(=O)NCc3ccccc3)C(=O)N(Cc3ccc4c(c3)OCO4)C1=C[C@H](COCc1ccccc1)O[C@@H]2C	-0.4	-0.1	·	1.4	-0.8
O=C1CCCCCN1CP(=O)(O)CN1CCCCCC1=O	0.1	-1.1	2.8	13.1*	-0.5
CNC(=S)Nc1ccc2[nH]c(=O)[nH]c2c1	-0.2	-0.6	0.4	-0.7	-1.5
O=C(Cn1nnc(-c2ccccc2Cl)n1)N1CCCCC1	1.3	0.5	4.6*	6.6	-0.1
O=C(NCc1cccs1)c1noc2c1CCCCC2	0.9	-0.2	1.1	10.5*	-1.2
NC(=O)c1ccccc1OCCOCCOCCOc1ccccc1C(N)=O	0.8	-0.9	0.7	-1.0	-0.7
CC(C)CC1C(=O)N(Cc2cn(CCC3OCCCO3)nn2)CCS(=O)(=O)N1Cc1ccc(-c2ccc(Cl)nc2)cc1 (stereo not given)	-1.9	-0.7	5.1*	0.8	-1.4
Cc1cccc(C)c1NC(=O)c1c[nH]c2ccccc12	0.8	6.2*	0.7	6.6	-0.6
CC(=O)N1CCN(C(=O)c2ccc3oc(CCCc4ccccc4)nc3c2)CC1	-0.4	0.4	0.2	1.1	-1.0
CC(NC(=O)CCc1nnc(C2(c3ccc(Cl)cc3)CCC2)o1)C1CC1 (stereo not given)	0.2	0.3	4.4*	2.8	0.2
O=C(Nc1ccc2c(c1)OCCO2)c1cncc(Br)c1	2.4	3.4	1.5	11.1*	-0.1
CCCC1CCC(=NNC(=O)OC(C)(C)C)CC1 (stereo not given)	1.5	-0.3	5.8*	7.6	-0.8
CC(/C=N/NC(=O)CSc1nc2ccccc2n1C)=C\c1ccco1	-0.1	6.0*	0.7	-0.5	-0.5
COc1ccc(NC(=O)C(=O)NCCN2CCN(C(=O)c3ccc(C)cc3)CC2)cc1	0.1	-3.1	1.5	-1.5	1.2*
C[C@H]1[C@H](NC(=O)c2cccc(C(F)(F)F)c2)CC[C@@]23CCCN2C(=O)CCC[C@@H]13	·	-0.1	·	-4.2	-1.9
COc1ccccc1N1C[C@@H]2C[C@@H](c3ccco3)N3CCC[C@@]23C1=O	-0.3	-1.1	4.9*	-1.4	-0.6
COC(=O)[C@]12CCCCC=C1N(Cc1ccc(OC)cc1)C(=O)[C@@H]2CC(=O)NCC12CC3CC(CC(C3)C1)C2	0.2	-2.0	·	1.6	-1.3
CN(C(=O)COC(=O)c1cccnc1Cl)C1CCCCC1	4.5*	3.5	0.7	4.2	0.0
O=C(NN=C1CCCC1)c1[nH]c2ccc(Cl)cc2c1-c1ccccc1	0.1	1.0	·	0.2	-1.0
CC(=O)Nc1ccc(S(=O)(=O)NCc2ccccn2)cc1	-0.6	-0.9	4.3*	-0.7	-1.0
O=S(=O)(c1cccs1)N1CN(Cc2ccco2)c2nc3ccccc3nc21	-0.7	-0.1	3.0	1.6	0.9*
O=C(Cc1ccc2cccnc2c1)c1ccc(O)cc1O	1.9	2.8	-0.4	10.7*	-0.4
CCOC(=O)[C@@]12CCCC=C1N(CCc1ccc(Cl)cc1)C(=O)[C@H]2CC(=O)N1CCCCC1	-2.9	-3.5	·	-6.0	-1.5
OC1CCN(Cc2cccc3ccccc23)CC1	-0.5	-1.0	5.0*	1.5	-1.0
CC(=O)C1(C(=O)Nc2cc(C)cc(C)c2)CC(c2ccccn2)=NO1 (stereo not given)	-1.4	5.5	·	0.5	0.6
SMILES	DAX1 inh-1	hcDAF-12 act	DAX1 inh-2	hgDAF-12 ag	ssDAF12 agonist
Cc1ccc(-c2nc3ncccn3c2NC(=O)Nc2ccc(F)cc2)cc1	0.8	-2.9	·	0.4	-1.1
CCOc1cnc(-c2ccccc2F)o1	0.1	1.1	2.2	-1.8	-0.9
O=C(NC1CCCCN(Cc2cccc(F)c2)C1=O)c1cccc(C(F)(F)F)c1 (stereo not given)	0.4	1.6	·	2.1	-0.9
COc1ccc(NC(=O)CCC(=O)c2cccs2)c(OC)c1	·	·	3.4	·	·
CC1=CC(=O)Nc2ccccc2S1	1.2	5.7*	2.9	11.0*	1.1*
COc1ccc(NC(=O)Cc2cccs2)c(OC)c1	0.8	0.8	-0.9	10.5*	-0.3
N#CCCN/N=C(/Cc1nc2ccccc2[nH]1)c1cccc(Cl)c1	0.0	3.5	-0.2	1.4	1.3*
COC(=O)c1ccc2nc(-c3ccc(Cl)cc3)c(CC3CCCCC3)n2c1	0.7	3.1	·	4.5	0.9
O=C(N/N=C/C1CCCCC1)c1ccccn1	3.5	6.3*	0.1	12.2*	0.0
COc1ccc(CN2C(=O)c3cccnc3C2=O)cc1S(=O)(=O)NC(C)C	0.3	1.1	5.8*	3.4	-0.2
CCOC(=O)C1CCCN(C(=O)c2ccc3oc(Cc4ccccc4)nc3c2)C1 (stereo not given)	3.3	2.6	1.9	11.4*	-0.4
Cc1cccc(C(=O)N[C@@H]2CC[C@@]34CCCN3C(=O)CCC[C@H]4[C@H]2C)c1	·	-1.4	·	2.9	-1.7
O=C(Nc1ccc2c(c1)OCO2)c1cncc(Br)c1	0.8	0.9	1.9	11.3*	-1.5
c1ccc(Nc2ccnc(Nc3ccccc3)n2)cc1	0.9	1.6	2.5	10.9*	0.2
O=C(O[C@H]1CC[C@@]23CCCN2C(=O)CCC[C@H]3C1)N1CCCC1	·	0.5	·	0.2	-1.2
CN(c1ccccc1)S(=O)(=O)c1cccc(C(=O)NCCc2c[nH]c3ccccc23)c1	-1.0	-0.5	-0.6	0.2	-1.3
CCN(CC)C(=O)c1sc2nc(-c3ccc(OC)cc3)cn2c1C	3.6	1.9	1.4	13.0*	-0.6
O=C(OCC#CCSc1nnc(-c2cccc3ccccc23)o1)c1ccccc1F	·	-1.5	·	-1.0	-0.4
O=C(/C=C/c1cccs1)c1ccc(N2CCOCC2)cc1	0.8	2.5	2.7	11.3*	-0.4
C=CC[C@H]1c2ccccc2[C@H]2N3N=Cc4ccccc4[C@H]3[C@H](CCCC)C(=O)N2N1C(=O)c1ccccc1	-2.5	1.8	·	-0.8	-1.8
COc1ccc(Nc2nc3ccc(OC)cc3s2)cc1	1.2	0.1	1.1	12.1*	-1.2
Cn1cnc(S(=O)(=O)Nc2ccc(OC(F)(F)F)cc2)c1	0.5	0.9	5.5*	2.5	-1.4
COc1cc(OC)c(Nc2cc(C)nc3nc(C)nn23)cc1Cl	0.1	-1.9	7.2*	-1.0	-0.9
CSCCC(c1nc2ccccc2[nH]1)n1c(-c2ccc(C)cc2)nc2ccccc21 (stereo not given)	1.1	1.8	·	3.2	0.5
CC(=O)N1CCN(c2ccc(NC(=O)c3ccco3)cc2)CC1	0.7	4.7	1.6	8.6	1.9*
